High-throughput results deposited in PubChem BioAssay by National Center for Advancing Translational Sciences (NCATS).
An excerpt weighted towards active compounds, which were near 2.7% of everything screened.
IP6K1 inh: inhibitors of human IP6K1; activity change, % (series mostly up to about 58 µM); Q92551; IP6K1 kinase, ADP-Glo luminescence, 2 h; active compounds read low; AID 1645851; hit rate 0.81% among 140,000; in the data active = activity change below about -25%; also: % is scaled to controls: 0 for no effect and ±100 for the full control effect
Target sequence (Q92551 whole entry, looked up): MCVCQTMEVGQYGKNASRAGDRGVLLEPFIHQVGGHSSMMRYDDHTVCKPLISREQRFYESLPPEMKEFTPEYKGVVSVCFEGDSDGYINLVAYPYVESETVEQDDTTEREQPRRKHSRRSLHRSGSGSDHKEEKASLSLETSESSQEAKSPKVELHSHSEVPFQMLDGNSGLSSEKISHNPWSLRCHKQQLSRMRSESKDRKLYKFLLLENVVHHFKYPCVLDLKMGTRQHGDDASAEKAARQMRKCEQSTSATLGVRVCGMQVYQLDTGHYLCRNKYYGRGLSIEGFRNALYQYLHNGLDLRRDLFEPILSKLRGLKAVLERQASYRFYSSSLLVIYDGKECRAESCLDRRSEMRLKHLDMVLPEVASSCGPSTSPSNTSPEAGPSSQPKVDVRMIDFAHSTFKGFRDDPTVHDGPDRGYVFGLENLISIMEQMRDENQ
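ADP-Glo luminescence measures ADP made by human IP6K1 during a 2 h RT reaction with ATP/IP6 (mix at 1.3 mM/130 uM); top library doses 57.5 and 19.1 uM final.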
KDM5B inh: inhibitors of human KDM5B histone demethylase | Q9UGL1 | hit rate 2.6% among 220,000 | Potency, µM (top dose mostly 57.7 µM), actives largely listed as inhibitors | KDM5B demethylase, FDH-coupled NADH fluorescence (FDH is formaldehyde dehydrogenase); also: potency is read from the fitted curve at half-maximal effect; 0% is about no effect; nearly all actives have a fitted effect of over 70% in size
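qHTS format, multiple compound concentrations. Buffer 50 mM HEPES pH 7.5/0.01% Tween-20; 200 nM KDM5BΔAP final; 10 min compound preincubation; substrate-mix levels 12.5 µM peptide, 25 µM α-KG, 0.25 mM NAD⁺; 30 min RT; ΔRFU.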
Starred values were filed as active, the others as inactive; i = inactive; ? = inconclusive; . = not tested or not shown.

SMILES | IP6K1 inh | KDM5B inh
COCc1cnc2c(c1SCC(=O)NCc1ccccc1Cl)c(=O)n(C)c(=O)n2C | . | i
O=C(NCc1ccc(F)cc1)c1ccc2nnc(Cc3ccc(Cl)cc3)n2c1 | -2 | .
Cc1cc(C)cc(NC(=S)N[C@H]2CO[C@H]3[C@@H]2OC[C@@H]3n2nnnc2Oc2cccc(N(C)C)c2)c1 | 5 | 25µM*
CSC(C)C(=O)Nc1cccc(Cl)c1 (configuration not stated) | . | i
C#CCNC(=O)c1ccc2nnc(-c3cccc(OC(F)(F)F)c3)n2c1 | 10 | .
COc1ccc(NC(=O)c2cc3n(n2)CC(c2ccc(Cl)cc2)OC3)cc1 (configuration not stated) | -12 | i
O=C(NCc1ccnc2[nH]ccc12)c1cccc(Br)c1 | -10 | 32µM*
CC1(C(=O)NCc2ccncc2)CCCc2cnc(NCc3ccccc3)nc21 (configuration not stated) | -1 | 35µM*
Cc1nn(-c2ccccc2)c2c1C(C)N(CC1CN(C(=O)c3ccccc3F)C1)C2=O (configuration not stated) | 9 | .
Cc1c(-c2ccccc2F)[nH]c2ccc(CNC(=O)CN3CC(=O)NC3=O)cc12 | 0 | 28µM*
Nn1c(SCc2cccc(S(=O)(=O)N3CCOCC3)c2)nnc1-c1ccc(Cl)cc1 | . | i
CC(=O)N1CC(CO)C2(CCN(C(=O)c3cccc(C#N)c3)CC2)C1 (configuration not stated) | 30 | i
CS(=O)(=O)N(Cc1cccnc1)C1CN(C(=O)c2ccc3cc[nH]c3c2)C1 | 3 | 32µM*
O=C(CSc1nnc(-c2ccco2)n1C1CCCCC1)N1CCN(c2ncccn2)CC1 | . | i
CCOC(=O)c1sc(NC(=O)C(NC(=O)c2ccc(F)cc2)C(C)C)nc1C (configuration not stated) | . | i
Cc1cc2ccccc2n1CC(=O)Nc1ccccc1 | . | i
Cc1nn(CN2CCN(S(=O)(=O)c3ccc(Cl)cc3)CC2)c(=O)c2ccccc12 | . | i
CN1CC(=O)N(c2ccccc2)Cc2c1ncnc2N1CCc2ccccc2C1 | -15 | 25µM*
O=C(c1ccccc1)c1ccc(C(=O)N2CCN(c3nc4ccc(F)cc4s3)CC2)cc1 | . | i
O=C(c1ccc(Cl)cc1)N1CC2(CCN(Cc3ccncc3)C2)OCc2ccccc21 (configuration not stated) | -9 | 40µM*
O=CNNC(=S)NCc1ccc(Cl)cc1 | . | i
COc1ccc(Cl)cc1NC(=O)CCC1CCCN(S(=O)(=O)C2CC2)C1 (configuration not stated) | 12 | i
CC(=O)Nc1ccc(S(=O)(=O)N[C@H]2CO[C@H]3[C@@H]2OC[C@@H]3Nc2nccc(-c3ccco3)n2)cc1 | 17 | 22µM*
CCCc1noc(-c2cccn3c(CNC(=O)Cc4ccc(Cl)cc4)nnc23)n1 | 1 | 25µM*
COc1ccc(NC(=O)c2cc3c(N(C)Cc4ccccc4)nc(C)cn3n2)cc1OC | 0 | 32µM*
SMILES | IP6K1 inh | KDM5B inh
N#Cc1ccccc1COc1ccc(C(=O)c2ccc(F)cc2)cc1 | . | i
Cc1nc(NCCN2CCCC(C(N)=O)C2)c2cccnc2n1 (configuration not stated) | 4 | 25µM*
CNC(=O)c1cc(C2CC2)nc2onc(C3CCN([S+](=O)([O-])c4cccc(C(F)(F)F)c4)C3)c12 (configuration not stated) | -5 | .
Cn1nc(C2CCNC2)c2c(C(=O)N3CCC(F)CC3)cc(C3CC3)nc21 (configuration not stated) | 6 | 79µM*
Cc1noc(C)c1-c1cc2cc(CO)oc2c(NCC2CCOCC2)n1 | 7 | 32µM*
O=C(NCCCc1ccccc1)C1CN(C2CCCCC2)C(=O)N1 (configuration not stated) | 2 | .
CCCCc1cc(C[C@H]2CNCC[C@H]2CC(=O)Nc2nccs2)no1 | 4 | ?
COCCC(=O)N1CCNc2cnc(Nc3cccc(C(F)(F)F)c3)nc2C1 | -10 | ?
CNC(=O)c1cc2cccnn2n1 | -3 | 32µM*
Cc1cccc(NC(=O)Cc2csc(COc3cccc(C)c3)n2)c1 | -22 | i
Cc1oc(-c2ccccc2)nc1CN(CC(N)=O)C(C)C | . | i
CNCCN1C(=O)CC[C@H]2CN(C(=O)c3ccnc(NC)c3)CC[C@H]21 | 5 | 25µM*
O=C(COc1cc(Cl)ccc1Cl)N1CC=C(c2ccccc2)CC1 | . | i
COc1ccc(Nc2ccc3c(n2)CN(Cc2ccccc2F)C(=O)CO3)cc1 | -25 | 35µM*
O=C(NC1CC1)c1ccc2ccnn2c1 | 1 | 32µM*
Cc1cccc(N2CCN(C(=O)c3cnc4c(C)cccn4c3=O)CC2C)c1 (configuration not stated) | 18 | i
CN1Cc2ccc(Nc3ccccc3)nc2C(C)(C(=O)NCc2cccs2)C1 (configuration not stated) | 17 | 32µM*
CC(C)[C@@H](C(=O)Nc1ccc(N(C)C)cc1)n1nnc2ccccc2c1=O | . | i
CN1CCN(C(=O)c2nc3sccn3c2-c2cccc(C(F)(F)F)c2)CC1 | 23 | .
CCc1ccc(CCC(=O)Nc2cccc3cccnc23)cc1 | . | i
Cn1nc(C2CCCN2)c2c(C(=O)NCC(F)(F)F)cc(C3CC3)nc21 (configuration not stated) | -4 | 79µM*
Cn1c(C(=O)N2CCN(C(=O)c3cccc(F)c3)CC2)cc2ccccc21 | . | i
C=CCOC(=O)C1=C(C)N=C2SC=C(CC(=O)N3CCCC3)N2C1c1cccc(OC)c1OC (configuration not stated) | 14 | 28µM*
N#Cc1ccc(C(=O)C(C#N)C(=O)Nc2cccc3ccccc23)cc1 (configuration not stated) | . | i
CS(=O)(=O)c1ccccc1C(=O)OCc1ccccc1F | . | i
SMILES | IP6K1 inh | KDM5B inh
O=C(N[C@H]1CCN2C(=O)c3cc(-c4ccsc4)ccc3NC(=O)[C@H]12)c1cccc(F)c1 | 6 | ?
COc1ccc(C(C)NC(=O)c2cc3c(N4CCSCC4)nc(C)cn3n2)cc1OC (configuration not stated) | 6 | 6.3µM*
O=Cc1cn[nH]c1-c1cccs1 | . | i
Cc1ccc(CC(=O)NC2CCC(C)CC2)cc1C (configuration not stated) | . | i
CCn1cc(C(=O)N[C@@H]2COCC[C@@H]2OCC2CC2)c(=O)c2ccc(C)nc21 | -9 | i
O=S(=O)(Nc1nc2ccccc2nc1N1CCCCCC1)c1ccccc1 | . | i
O=C(Nc1ncn(Cc2ccccc2F)n1)c1cc(S(=O)(=O)N2CCCC2)c(Cl)cc1Cl | . | i
Nc1nc2c(s1)C(c1cccc(OCc3ccccc3F)c1)CC(=O)N2 (configuration not stated) | . | i
Fc1ccc(Nc2cc3c(cn2)CN(Cc2ccncc2)CCN3)cc1Cl | 7 | i
CN(c1ccc(-c2csc(NC3CCCC3)n2)cc1)S(C)(=O)=O | . | i
Cn1ncc2c(C(=O)NCCc3ccc(Cl)cc3)cc(-c3ccc(Cl)cc3Cl)nc21 | -16 | 71µM*
CN1CCC2(C1)CN(CC1CCOCC1)c1ccc(C(=O)NCCCO)cc12 (configuration not stated) | -17 | 35µM*
Cn1ccc2nc3ncnn3c(-c3ccccc3)c2c1=O | . | i
C=CCOc1ccccc1NC(=O)c1ccccc1 | . | i
Cn1nccc1-c1cc2c(ccn2C)c(C(=O)NCc2cccnc2)n1 | 32 | i
COCCCNC(C(=O)O)c1cn(CC(=O)O)c2ccc(OC)cc12 (configuration not stated) | . | i
NC(=O)C1(C(=O)NCc2nc(-c3cccc(F)c3)c(-c3ccccn3)[nH]2)CC1 | -6 | i
Cc1nc(-c2ccccc2F)sc1C(=O)NC1C=CS(=O)(=O)C1 (configuration not stated) | . | i
COC(=O)c1cn(CC(=O)N2CCC(C)CC2)c2ccccc12 | . | i
O=C(CC1C=CCC1)NCc1cccs1 (configuration not stated) | . | i
